PubChem BioAssay (NCATS)
Results filed as inconclusive are left out. Activity calls are given as the source filed them. Calls follow the shape of the dose curve; as a rule, active = well fitted curve in the direction sought with a large enough effect; inconclusive = small, poorly fitted or top-dose-only effect, or another doubt; inactive = no such curve, though single readings can be large; an effect the other way counts as inactive or inconclusive.

How the values were obtained:
[1] = biological target: Thioredoxin reductase 1, cytoplasmic (Rattus norvegicus) (UniProt O89049); assay: qHTS Assay for Substrates of Mammalian Selenoprotein Thioredoxin Reductase 1 (TrxR1) (AID 488772); conditions: purified TrxR1, NADPH consumption substrate assay; series mostly up to 57.1 µM;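 also: NADPH fluorescence in the first read after selenite addition and not the 8 min delta; a drop in NADPH fluorescence below the no-compound background marks a TrxR1 substrate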
Outline: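 Quantitative HTS in Tris-HCl buffer at pH 7.5 with EDTA and Tween-20, using rat TrxR1, 400 uM NADPH and 400 uM selenite (final). A fall in initial NADPH fluorescence relative to background marked substrate behaviour.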

[2] = biological target: Thioredoxin reductase 1, cytoplasmic (Rattus norvegicus) (UniProt O89049); assay: qHTS Assay for Inhibitors of Mammalian Selenoprotein Thioredoxin Reductase 1 (TrxR1) (AID 488773); conditions: purified TrxR1 enzyme activity; series mostly up to 57.1 µM;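 also: drop in NADPH fluorescence over an 8 min run after selenite addition; nearly all actives have a fitted effect of over 40% in size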
From the text: The selenoprotein thioredoxin reductase (TrxR; EC 1.8.1.9) is a FAD containing homodimeric pyridine nucleotide-disulfide oxidoreductase with many cellular roles. Together with NADPH and its prime substrate thioredoxin (Trx), the enzyme forms the core of the Trx system. The mammalian Trx system exerts a wide spectrum of functions including redox regulation, antioxidant defense, regulation of transcription factors as well as support of cell growth and replication. Many of these functions involve the reduction of Trx, which may subsequently reduce a number of different substrates including ribonucleotide reductase, peroxiredoxins or NFkB. Mammalian TrxR itself also has a broad substrate specificity, reducing both protein and non-protein substrates, including low molecular weight compounds such as dehydroascorbate, lipoic acid, ubiquinone, and juglone. In addition, several drugs in clinical use for anticancer treatment are indeed known to target TrxR1.
This BioAssay is a validation of an NADPH fluorescence-based, dual-purpose qHTS rTrxR1 assay designed to find potential inhibitors and substrates of rTrxR1. For this particular BioAssay, actives are potential inhibitors. […]
Assay protocol: 2 uL of reagents (buffer in column 4 as negative control and 90 nM rTrxR1 in columns 1-3 and 5-48) were dispensed into Greiner black solid-bottom 1,536-well assay plates, followed by 1 uL of NADPH (400 uM final concentration) to each well. […] The plate was immediately transferred to a ViewLux high-throughput CCD imager (PerkinElmer), wherein kinetic measurements of NADPH fluorescence (Ex 340 nm, Em 450 nm) were acquired (8 minute kinetic read, see Table 1). Read 1 was utilized to assess the capacity of a compound to serve as an rTrxR1 substrate, i.e. a decrease in NADPH fluorescence compared to the no-compound background is an indication of a substrate behavior for that particular compound. For inhibitory activity of a compound, delta values, computed as the difference in fluorescence intensity between the first and last reads of an 8-minute time kinetic window, were used. […]

[3] = biological target: Flap endonuclease 1 (Homo sapiens) (UniProt P39748); assay: qHTS Validation Assay for the Inhibitors of Human Flap endonuclease 1 (FEN1) (AID 488816); conditions: FEN1 nuclease activity, fluorogenic DNA substrate; series mostly up to 57.1 µM
Outline: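 Human FEN1 (10 nM) preincubated 15 min at room temperature with compounds, then flap DNA substrate added at 50 nM final. Fluorescence read at 0 and 15 min; concentration-response fitted with four-parameter Hill equation.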

[4] = biological target: M-phase phosphoprotein 8 (Homo sapiens) (UniProt Q99549); assay: qHTS Validation Assay for Inhibitors for MPP8 Chromodomain Interactions with Methylated Histone Tails (AID 488949); conditions: AlphaScreen MPP8 binding to H3K9me3 peptide; series mostly up to 57.1 µM;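 also: 50 nM MPP8 with 50 nM peptide preformed then compounds added for 30 min; AlphaScreen signal from MPP8 chromodomain bound to biotinylated H3K9me3 peptide; top concentration of the series differs between compounds; nearly all actives have a fitted effect of over 55% in size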
Outline: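 Chemiluminescent proximity assay: histidine-tag capture via nickel acceptor beads, biotin peptide via streptavidin donor beads. Protein and peptide each at 50 nM, pH 7.4, with 30 min incubations at room temperature for complex formation, compound exposure and bead binding.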

[5] = biological target: Chromobox protein homolog 1 (Homo sapiens) (UniProt P83916); assay: qHTS Validation Assay for Inhibitors of HP1-beta Chromodomain Interactions with Methylated Histone Tails (AID 488953); conditions: HP1-beta chromodomain / methylated histone peptide binding assay; series mostly up to 114 µM;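 also: loss of AlphaScreen luminescence from HP1-beta binding biotinylated H3K9me3 peptide; nearly all actives have a fitted effect of over 50% in size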
Outline: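 Measured as loss of AlphaScreen luminescence from streptavidin donor and nickel acceptor beads (10 ug/mL final) bridging HP1-beta and biotin-H3(1-18)K9me3, each 50 nM. Compounds met the preassembled complex for 30 min at RT.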

[6] = biological target: Methanococcus maripaludis chaperonin (MmCpn) (UniProt Q6LX38); assay: High-Throughput Screening for Modulators of Cytosolic Chaperonin Activity: MmCpn Primary Screen (AID 488978); conditions: Purified MmCpn ATPase activity, ADP HTRF detection, 10 min; series mostly up to 76.9 µM
Outline: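 HTRF readout (320 nm excitation, 590/665 nm emission) of ADP generated by 50 nM MmCpn hydrolysing 30 uM ATP during 10 min at 37C; compound preincubated 5 min RT.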

[7] = biological target: D(1A) dopamine receptor (Homo sapiens) (UniProt P21728); assay: HTS Assay for Allosteric Agonists of the Human D1 Dopamine Receptor: Primary Screen for Agonists (AID 488981); conditions: Inducible HEK293 T-REx D1 cells, calcium-flux fluorescence, 180 s kinetic; series mostly up to 41.8 µM
Outline: (§1)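 Tetracycline-induced HEK293 Trex D1 cells with forced coupling to calcium, loaded with no-wash calcium dye; kinetic fluorescence read 180 s after compound addition for agonism, then a further 180 s after an EC20 dopamine challenge for potentiation.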

[8] = biological target: D(1A) dopamine receptor (Homo sapiens) (UniProt P21728); assay: HTS Assay for Allosteric Agonists of the Human D1 Dopamine Receptor: Primary Screen for Potentiators (AID 488982); conditions: HEK293 T-REx D1 inducible cells, calcium flux, kinetic fluorescence; series mostly up to 8.37 µM
Outline: as §1

[9] = biological target: Transient receptor potential cation channel subfamily V member 1 (Homo sapiens) (UniProt Q8NER1); assay: HTS Assay for Compounds that Act as Enhancers of the Vanilloid Receptor 1 (AID 488979); conditions: TRPV1-expressing cells, enhancer of channel activity, stimulated with capsaicin at EC20; series mostly up to 41.7 µM
Outline: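 TRPV1 cells loaded with Fluo-8 calcium dye; compound added and Ca2+ signal (ex 480/em 520 nm) followed 3 min, then capsaicin at EC20 added and read 2 more min to detect enhancement.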

[10] = biological target: Thyrotropin receptor (Homo sapiens) (UniProt P16473); assay: qHTS Assay for Antagonists of the Thyroid Stimulating Hormone Receptor (AID 488980); conditions: TSHR-expressing cells, cAMP antagonist read-out; series mostly up to 57.5 µM
Outline: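 Inhibition of TSH-stimulated cAMP accumulation was quantified by homogeneous time-resolved FRET in TSHR-transfected HEK293 cells. Agonist: TSH, 4 nM final (EC80).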

Measured: outcome

Chain of M-phase phosphoprotein 8 (Homo sapiens) (Q99549 whole entry, looked up): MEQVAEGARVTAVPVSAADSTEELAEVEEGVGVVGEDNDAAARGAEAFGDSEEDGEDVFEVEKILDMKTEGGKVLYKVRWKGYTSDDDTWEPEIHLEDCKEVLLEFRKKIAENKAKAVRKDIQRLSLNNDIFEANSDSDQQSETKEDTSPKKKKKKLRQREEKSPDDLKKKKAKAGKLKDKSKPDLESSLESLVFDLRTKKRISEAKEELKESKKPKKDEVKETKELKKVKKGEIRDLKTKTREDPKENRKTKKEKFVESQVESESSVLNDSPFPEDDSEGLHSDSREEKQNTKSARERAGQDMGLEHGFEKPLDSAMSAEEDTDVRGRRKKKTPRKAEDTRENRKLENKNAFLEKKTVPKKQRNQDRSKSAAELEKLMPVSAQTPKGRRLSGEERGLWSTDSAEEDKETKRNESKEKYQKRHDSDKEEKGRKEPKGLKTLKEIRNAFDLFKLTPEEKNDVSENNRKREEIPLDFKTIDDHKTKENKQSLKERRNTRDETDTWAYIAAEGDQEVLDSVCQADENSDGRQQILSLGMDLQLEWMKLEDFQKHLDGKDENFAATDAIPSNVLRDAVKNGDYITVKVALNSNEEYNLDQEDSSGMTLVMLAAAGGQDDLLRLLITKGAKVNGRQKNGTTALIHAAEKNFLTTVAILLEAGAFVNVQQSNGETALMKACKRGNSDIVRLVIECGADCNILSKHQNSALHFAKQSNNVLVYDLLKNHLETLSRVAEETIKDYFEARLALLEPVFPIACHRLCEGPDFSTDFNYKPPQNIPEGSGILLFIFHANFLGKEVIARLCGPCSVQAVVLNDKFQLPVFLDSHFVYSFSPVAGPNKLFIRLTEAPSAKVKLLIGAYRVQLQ
Chain of D(1A) dopamine receptor (Homo sapiens) (P21728 whole entry, looked up): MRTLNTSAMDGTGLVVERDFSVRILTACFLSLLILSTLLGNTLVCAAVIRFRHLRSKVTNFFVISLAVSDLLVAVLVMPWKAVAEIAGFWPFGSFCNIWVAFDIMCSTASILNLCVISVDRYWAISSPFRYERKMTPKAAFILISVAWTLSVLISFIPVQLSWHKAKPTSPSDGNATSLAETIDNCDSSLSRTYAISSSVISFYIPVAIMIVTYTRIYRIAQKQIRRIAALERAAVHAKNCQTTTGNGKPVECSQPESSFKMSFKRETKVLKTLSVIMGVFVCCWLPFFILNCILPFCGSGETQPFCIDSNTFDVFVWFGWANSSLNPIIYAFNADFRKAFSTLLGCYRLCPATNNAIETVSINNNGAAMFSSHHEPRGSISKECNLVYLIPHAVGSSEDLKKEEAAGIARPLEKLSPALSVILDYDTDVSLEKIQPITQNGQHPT
Chain of Thioredoxin reductase 1, cytoplasmic (Rattus norvegicus) (O89049 whole entry, looked up): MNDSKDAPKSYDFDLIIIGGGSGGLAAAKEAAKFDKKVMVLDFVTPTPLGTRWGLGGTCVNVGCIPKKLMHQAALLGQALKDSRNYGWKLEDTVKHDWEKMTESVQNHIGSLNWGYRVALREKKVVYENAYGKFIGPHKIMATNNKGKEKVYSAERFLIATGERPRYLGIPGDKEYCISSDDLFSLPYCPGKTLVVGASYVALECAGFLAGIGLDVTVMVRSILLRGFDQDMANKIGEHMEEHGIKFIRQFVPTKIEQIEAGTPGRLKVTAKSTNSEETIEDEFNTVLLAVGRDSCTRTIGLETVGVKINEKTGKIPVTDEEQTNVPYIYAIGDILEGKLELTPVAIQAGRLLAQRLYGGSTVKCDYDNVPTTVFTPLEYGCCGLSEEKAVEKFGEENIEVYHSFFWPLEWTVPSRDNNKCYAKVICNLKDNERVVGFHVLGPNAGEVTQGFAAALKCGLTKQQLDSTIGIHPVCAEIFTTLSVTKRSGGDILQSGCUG
Chain of Methanococcus maripaludis chaperonin (MmCpn) (Q6LX38 1-543): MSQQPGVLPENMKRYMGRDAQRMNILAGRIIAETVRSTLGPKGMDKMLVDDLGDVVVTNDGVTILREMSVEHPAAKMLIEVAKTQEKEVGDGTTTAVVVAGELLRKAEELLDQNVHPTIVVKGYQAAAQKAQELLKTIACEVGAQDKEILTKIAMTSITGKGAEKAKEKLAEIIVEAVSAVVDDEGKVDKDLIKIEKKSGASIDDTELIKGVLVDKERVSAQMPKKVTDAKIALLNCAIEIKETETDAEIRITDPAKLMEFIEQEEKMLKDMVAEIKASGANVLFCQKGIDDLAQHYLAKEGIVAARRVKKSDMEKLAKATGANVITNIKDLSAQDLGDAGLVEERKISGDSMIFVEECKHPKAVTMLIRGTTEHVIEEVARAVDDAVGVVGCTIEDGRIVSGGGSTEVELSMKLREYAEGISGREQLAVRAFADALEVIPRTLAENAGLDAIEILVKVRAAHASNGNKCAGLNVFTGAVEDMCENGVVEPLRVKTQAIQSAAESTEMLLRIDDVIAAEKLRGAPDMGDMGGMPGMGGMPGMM
Chain of Chromobox protein homolog 1 (Homo sapiens) (P83916 whole entry, looked up): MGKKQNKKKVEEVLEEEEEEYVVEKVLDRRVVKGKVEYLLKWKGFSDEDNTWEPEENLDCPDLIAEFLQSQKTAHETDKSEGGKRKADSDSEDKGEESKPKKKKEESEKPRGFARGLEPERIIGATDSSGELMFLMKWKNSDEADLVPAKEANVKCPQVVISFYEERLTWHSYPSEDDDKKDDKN
Chain of Flap endonuclease 1 (Homo sapiens) (P39748 whole entry, looked up): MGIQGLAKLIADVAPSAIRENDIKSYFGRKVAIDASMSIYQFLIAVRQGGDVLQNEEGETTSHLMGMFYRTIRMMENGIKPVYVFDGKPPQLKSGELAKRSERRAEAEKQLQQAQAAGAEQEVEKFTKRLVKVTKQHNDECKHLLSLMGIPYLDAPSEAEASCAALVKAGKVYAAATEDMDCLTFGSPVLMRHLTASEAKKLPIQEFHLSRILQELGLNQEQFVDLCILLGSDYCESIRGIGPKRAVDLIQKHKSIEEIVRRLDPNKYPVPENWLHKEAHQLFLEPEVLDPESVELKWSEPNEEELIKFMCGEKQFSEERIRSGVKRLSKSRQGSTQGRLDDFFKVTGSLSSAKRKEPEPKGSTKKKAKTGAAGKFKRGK
Chain of Transient receptor potential cation channel subfamily V member 1 (Homo sapiens) (Q8NER1 whole entry, looked up): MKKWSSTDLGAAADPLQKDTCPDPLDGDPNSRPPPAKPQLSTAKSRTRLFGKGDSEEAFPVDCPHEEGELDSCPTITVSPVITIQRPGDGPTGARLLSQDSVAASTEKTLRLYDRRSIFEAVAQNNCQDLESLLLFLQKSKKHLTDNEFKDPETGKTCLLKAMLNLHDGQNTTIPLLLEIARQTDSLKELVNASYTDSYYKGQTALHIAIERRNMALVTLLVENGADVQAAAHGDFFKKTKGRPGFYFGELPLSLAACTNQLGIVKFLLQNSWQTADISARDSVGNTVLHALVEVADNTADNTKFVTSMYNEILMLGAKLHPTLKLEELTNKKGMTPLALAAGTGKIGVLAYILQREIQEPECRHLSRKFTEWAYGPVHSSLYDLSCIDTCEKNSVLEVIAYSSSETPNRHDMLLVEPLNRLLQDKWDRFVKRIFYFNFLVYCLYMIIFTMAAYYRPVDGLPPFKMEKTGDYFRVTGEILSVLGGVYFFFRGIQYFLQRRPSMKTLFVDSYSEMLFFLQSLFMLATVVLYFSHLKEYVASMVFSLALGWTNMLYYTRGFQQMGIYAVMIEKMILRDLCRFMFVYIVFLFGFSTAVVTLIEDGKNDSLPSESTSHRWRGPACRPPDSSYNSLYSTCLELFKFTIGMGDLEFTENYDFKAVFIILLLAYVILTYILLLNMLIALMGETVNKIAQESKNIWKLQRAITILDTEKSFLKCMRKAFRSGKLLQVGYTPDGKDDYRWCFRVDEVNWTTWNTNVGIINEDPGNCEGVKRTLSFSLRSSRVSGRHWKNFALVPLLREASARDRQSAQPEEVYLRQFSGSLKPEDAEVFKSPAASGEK
Chain of Thyrotropin receptor (Homo sapiens) (P16473 whole entry, looked up): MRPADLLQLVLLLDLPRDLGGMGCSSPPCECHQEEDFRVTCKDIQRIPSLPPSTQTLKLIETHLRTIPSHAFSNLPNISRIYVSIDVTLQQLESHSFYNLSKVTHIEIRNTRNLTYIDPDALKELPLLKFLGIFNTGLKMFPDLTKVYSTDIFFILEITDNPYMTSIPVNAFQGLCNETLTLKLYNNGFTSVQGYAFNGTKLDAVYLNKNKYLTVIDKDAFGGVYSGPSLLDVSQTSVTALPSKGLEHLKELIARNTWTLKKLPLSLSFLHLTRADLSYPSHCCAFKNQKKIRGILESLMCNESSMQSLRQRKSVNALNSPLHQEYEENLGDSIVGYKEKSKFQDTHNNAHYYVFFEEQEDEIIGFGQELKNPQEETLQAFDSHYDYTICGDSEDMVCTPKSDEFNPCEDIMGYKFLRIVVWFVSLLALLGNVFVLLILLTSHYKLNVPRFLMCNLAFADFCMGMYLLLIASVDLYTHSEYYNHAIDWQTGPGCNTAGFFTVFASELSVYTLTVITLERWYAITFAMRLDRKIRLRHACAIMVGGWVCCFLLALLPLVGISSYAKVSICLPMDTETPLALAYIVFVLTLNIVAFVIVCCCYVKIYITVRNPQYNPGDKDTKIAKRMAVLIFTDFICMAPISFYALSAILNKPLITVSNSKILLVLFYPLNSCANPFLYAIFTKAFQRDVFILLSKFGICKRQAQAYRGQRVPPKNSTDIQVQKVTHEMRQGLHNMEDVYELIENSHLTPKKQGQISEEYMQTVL

O=c1[nH]c(=O)n([C@H]2C[C@@H](O)[C@@H](CO)O2)cc1C=CBr
not listed: [9] | [10]
inactive: all other assays above

COc1ccc2cc([S+]([O-])Cc3ncc(C)c(OC)c3C)nc2c1
not listed: [4] | [9] | [10]
inactive: all other assays above

N=c1ccn2c(n1)O[C@H]1[C@@H](O)[C@@H](CO)O[C@H]12
inactive: [4] | [9] | [10]

CN[C@H](CC(C)C)C(=O)N[C@H]1C(=O)N[C@@H](CC(N)=O)C(=O)N[C@@H]2C(=O)N[C@H]3C(=O)N[C@H](C(=O)N[C@H](C(=O)O)c4cc(O)cc(O)c4-c4cc3ccc4O)[C@H](O)c3ccc(c(Cl)c3)Oc3cc2cc(c3O[C@@H]2O[C@H](CO)[C@@H](O)[C@H](O)[C@@H]2O[C@H]2C[C@](C)(N)[C@H](O)[C@H](C)O2)Oc2ccc(cc2Cl)[C@H]1O
inactive: [1] | [2] | [4] | [6] | [7] | [8]
